An excerpt weighted towards active compounds, which were near 2.5% of everything screened.
ULK1 inh: ULK1 kinase inhibitors, primary screen, biochemical, AlphaScreen; AlphaScreen Atg13 phosphorylation by ULK1, luminescence; inhibition, % at 5.96 µM; actives 1.9% (n = 30,000); AID 1259251, 2017; in the data active means inhibition above about 43%;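 further: 0% = median of compound wells and 100% = no enzyme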
Target sequence (O75385 whole entry, looked up): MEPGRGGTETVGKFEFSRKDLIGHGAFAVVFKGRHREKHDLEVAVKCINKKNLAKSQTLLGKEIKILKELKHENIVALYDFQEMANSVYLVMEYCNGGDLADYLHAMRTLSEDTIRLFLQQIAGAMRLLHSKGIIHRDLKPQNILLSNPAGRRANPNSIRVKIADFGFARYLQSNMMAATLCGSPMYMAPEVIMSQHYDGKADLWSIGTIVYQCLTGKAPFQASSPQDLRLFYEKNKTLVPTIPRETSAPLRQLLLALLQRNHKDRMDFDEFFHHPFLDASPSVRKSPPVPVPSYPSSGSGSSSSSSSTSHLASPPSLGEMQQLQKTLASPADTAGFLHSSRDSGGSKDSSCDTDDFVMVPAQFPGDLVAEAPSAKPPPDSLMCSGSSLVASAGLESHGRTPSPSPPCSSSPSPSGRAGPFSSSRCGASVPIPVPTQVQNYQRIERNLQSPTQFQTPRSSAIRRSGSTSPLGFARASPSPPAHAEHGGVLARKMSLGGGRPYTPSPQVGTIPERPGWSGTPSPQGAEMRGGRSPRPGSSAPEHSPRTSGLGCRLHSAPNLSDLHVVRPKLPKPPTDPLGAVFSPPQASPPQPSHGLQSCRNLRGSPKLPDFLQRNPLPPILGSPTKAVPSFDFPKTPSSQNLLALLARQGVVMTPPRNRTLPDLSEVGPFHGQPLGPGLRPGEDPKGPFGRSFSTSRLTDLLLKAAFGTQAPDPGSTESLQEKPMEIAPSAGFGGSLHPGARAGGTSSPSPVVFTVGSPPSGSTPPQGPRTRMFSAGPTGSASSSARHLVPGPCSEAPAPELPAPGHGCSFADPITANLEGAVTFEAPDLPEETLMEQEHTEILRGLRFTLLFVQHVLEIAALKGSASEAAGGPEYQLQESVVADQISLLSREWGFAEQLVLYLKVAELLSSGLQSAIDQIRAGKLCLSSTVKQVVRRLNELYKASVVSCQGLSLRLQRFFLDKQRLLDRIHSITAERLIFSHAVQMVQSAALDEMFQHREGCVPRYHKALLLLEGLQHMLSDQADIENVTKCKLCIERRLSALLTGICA
ASK1 inh: ASK1 kinase inhibitors, primary screen, biochemical, AlphaScreen; Mitogen-activated protein kinase kinase kinase 5 (Homo sapiens), Q99683; AlphaScreen MKK6 phosphorylation by ASK1, luminescence; inhibition, % at 7.44 µM; actives 0.99% (n = 22,000); AID 1159602, 2016; in the data active means inhibition above about 35%;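 further: 0% = median of compound wells and 100% = no enzyme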
TruHits interf: AlphaScreen signal interference by compounds, dose response, artefact control for ASK1 inhibitor project, biochemical, TruHits beads; IC50, µM; shares compounds with ASK1 inh; actives 20% (n = 220); signal interference counterscreen;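 active means IC50 of 10 µM or lower in the counterscreen; inactive means IC50 above 10 µM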;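 further: loss of AlphaScreen light from TruHits beads alone with no ASK1 enzyme present; potency of signal reduction so a low IC50 flags an assay artifact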
* = called active by the depositor; i = inactive; · = no result given; ! = a repeat was not active.

SMILES | ULK1 inh | ASK1 inh | TruHits interf
Cn1c(Nc2nc3ccc(C(=O)NC4CCN(Cc5ccccc5)CC4)cc3s2)nc2ccccc21 | 8 | -40 | ·
Cc1nn(C)c(C)c1-c1cccc(C(=O)NCCOc2ccccc2)n1 | -2 | -6 | ·
CC(C)n1cnc2c(NCCOc3ccccc3)nc(Nc3cnccn3)nc21 | 15 | 1 | ·
Cc1sc(NC(=O)Cc2ccccc2)c(C(N)=O)c1C | 8 | · | ·
COc1ccc(-c2nc3c(Nc4ccc(Oc5ccccc5)cc4)ncnc3n2C(C)C)cc1 | -1 | 0 | ·
N[C@@H](Cc1ccc(Br)cc1)C(=O)N1CCC(c2nc(-c3ccncc3)no2)C1 (some centres not stated) | 3 | -5 | ·
COc1cc2nc(Nc3ccc(N4CCOCC4)cc3)nc(Nc3cc(OC)c(OC)c(OC)c3)c2cc1OC | -4 | 53* | 7.7*
NC(=O)c1ccc(-c2nc(Nc3ccc(N4CCOCC4)cc3)c3ncn(Cc4ccc(C(F)(F)F)cc4)c3n2)cc1 | 0 | 22 | ·
Cc1cnc(Nc2ccc(-n3ccnc3)cc2)nc1NCCCN1CCCC1=O | 69* | -9 | ·
COc1ccc(Cl)cc1NC(=O)/C(C#N)=C/c1ccc(N2CCOCC2)o1 | -3 | · | ·
O=C(NC1CC1)c1ccc(-c2cccc(C(=O)NCCOc3ccccc3)n2)cc1 | -3 | -2 | ·
COc1cc2nc(Nc3ccc(N4CCOCC4)cc3)nc(NC3CC3)c2cc1OC | 17 | 43* | i
c1ccc(CNc2nc(Nc3ccc(-n4ccnc4)cc3)nc3c2ncn3C2CCCCC2)cc1 | 1 | 0 | ·
Cc1cnc(Nc2ccc(N3CCOCC3)cc2)nc1Nc1ccc(N2CCOCC2)cc1 | 13 | 21 | ·
CCCCNC(=O)c1ccc(Cl)cc1O | 43*! | · | ·
CC(=O)Nc1ccc(NC(=O)c2cccc(Nc3ccc(N4CCOCC4)cc3)n2)cc1 | 42 | -10 | ·
COc1c(-c2cnn(C)c2)ccc2cnc(Nc3ccc(-n4cnc(N5CCOCC5)n4)cc3)nc12 | 83* | 42* | >19
COc1cc(Nc2nc(NCc3nc4ccccc4[nH]3)c3ncn(-c4ccccc4)c3n2)cc(OC)c1OC | 15 | -2 | ·
COc1cc(NC(=O)C(N)c2ccc(Cl)cc2)c(F)cc1-c1cn[nH]c1 (configuration not stated) | 65* | 13 | ·
CC(C)n1cnc2c(NC3CC3)nc(Nc3ccc(N4CCOCC4)cc3)nc21 | 20 | -3 | ·
NC(=O)c1ccc(Cl)c(S(N)(=O)=O)c1 | 11 | · | ·
Cc1cccc(C(=O)NNC(=O)COc2ccc3ccccc3c2)c1O | 10 | · | ·
CN1CCN(C(=O)c2ccc(-c3nc(NCc4ccccc4)c4ncn(CCN5CCCC5=O)c4n3)cc2)CC1 | 9 | 11 | ·
FC(F)(F)c1ccc(Cn2cnc3c(NCc4ccccc4)nc(-c4ccc(N5CCOCC5)nc4)nc32)cc1 | 2 | 45* | >20
Cc1cnc(-c2csc3ccccc23)nc1NCCc1ccc(O)cc1 | -12 | -7 | ·
SMILES | ULK1 inh | ASK1 inh | TruHits interf
Nc1cccc(-c2ccc(C(=O)NCCc3ccc(O)cc3)s2)c1 | 43* | 7 | ·
COc1cc(Nc2nc(Nc3ccc(N4CCOCC4)cc3)c3ncn(Cc4ccc(C(F)(F)F)cc4)c3n2)cc(OC)c1OC | 4 | 37* | >18
O=C1CCCN1CCCNc1nc(-c2csc3ccccc23)nc2nc[nH]c12 | -22 | -16 | ·
CCN(CC)C(=O)C1CCCN(c2nc(NCc3cccnc3)c3cc(OC)c(OC)cc3n2)C1 (configuration not stated) | 9 | 2 | ·
NC(=O)c1ccc(-c2ccc(C(=O)NCCCN3CCCC3=O)s2)cc1 | 2 | -5 | ·
CC(C)n1cnc2c(NCc3ccccc3)nc(Nc3ncccn3)nc21 | -6 | -18 | ·
NC(=O)c1ccccc1Nc1nc(Nc2ccc(N3CCOCC3)c(F)c2)ncc1Cl | 72* | -65 | ·
COc1ccc(CC(=O)Nc2cc(Nc3ccccc3-c3ncccn3)c(C(F)(F)F)cn2)cc1 | 5 | 11 | ·
CN(C)c1cc(F)cc(-c2ccnc(Nc3ccc(-n4cnc(N5CCC(O)CC5)n4)cc3)n2)c1 | -33 | 39* | >19
C=CCn1c(SCC(C)O)nc2c1c(=O)[nH]c(=O)n2C (configuration not stated) | 3 | · | ·
FC(F)(F)c1ccc(Cn2cnc3c(Nc4ccc5c(c4)OCO5)nc(N4CCN(c5ccccn5)CC4)nc32)cc1 | 12 | 51* | >20
COc1cc(Nc2nc(NC3CC3)c3[nH]cnc3n2)cc(OC)c1OC | 62* | -6 | ·
COc1cc(N2CCOCC2)ccc1Nc1cc(NC(C)(C)c2ccccc2)c(C(F)(F)F)cn1 | 22 | -13 | ·
Oc1ccc(CCNc2nc(N3CCN(c4ccccn4)CC3)nc3c2ncn3-c2ccsc2)cc1 | 2 | 39* | >21
c1cc(-c2cncc(N3CCOCC3)c2)nc(Nc2ccc3c(c2)OCCO3)n1 | 4 | 18 | ·
CN(C)c1cccc(Nc2nccc(NCc3cccc(C(F)(F)F)c3)n2)c1 | -1 | 43* | >16
c1ccc2c(CCNc3nccc(Nc4ccncn4)n3)c[nH]c2c1 | 24 | 13 | ·
c1ccc(OCCNc2nc(Nc3ccncc3)nc3nc[nH]c23)cc1 | 57* | 2 | ·
CC(C)N(CCNc1nc(Nc2ccc3ncccc3c2)nc2c1ncn2-c1ccsc1)C(C)C | 15 | 22 | ·
CN1Cc2cccc(Nc3cc(Nc4cccc5c4C(=O)N(C)C5)c(C(F)(F)F)cn3)c2C1=O | -7 | 15 | ·
N[C@@H]1CC[C@@H](C(=O)Nc2ccc3[nH]ncc3c2)C1 | 65* | -3 | ·
Cc1ncn(-c2ccc(Nc3cc(-c4cnn(Cc5ccccc5)c4-c4ccc(F)cc4)ccn3)cc2)n1 | -19 | 23 | ·
Cc1ncn(-c2ccc(Nc3ncc4cccc(-c5ccc(N6CCOCC6)nc5)c4n3)cc2)n1 | 24 | 5 | ·
CNC(=O)c1ccccc1Nc1cc(Nc2ccc3c(c2)CC(=O)N3)ncc1C(F)(F)F | 73* | 0 | ·
Oc1ccc(CCNc2cc(Nc3ncccn3)ncn2)cc1 | -22 | -20 | ·
CC(=O)Nc1ccc(Nc2nc(Nc3cccc(N(C)C)c3)nc3c2ncn3Cc2ccc(C(F)(F)F)cc2)cc1 | 37 | -11 | ·
Oc1ccc(CCNc2nc(Nc3ccc4ncccc4c3)nc3nc[nH]c23)cc1 | 60* | -29 | ·
NC(=O)c1ccc(-c2cc(C(=O)NCCO)ccn2)cc1 | -16 | -2 | ·
